Here are results for 18 compounds from PubChem BioAssay (NCI).

Some test systems named below: NCI-H23 lung; NCI-H226 lung; NCI-H322M lung; HOP-62 NSCLC; NCI-H460 lung; HOP-92 NSCLC; NCI-H522 lung; A549/ATCC NSCLC; 786-0 renal; COLO 205 colon.
Test in all cases: NCI-60 one-dose screen, 48 h (100 = growth as untreated, 0 = no growth, -100 = all killed)
Holding throughout (settings): 10 µM unless noted

SMILES strings stand for the structures. About 83,000 compounds went through this panel and 20% of them were active in at least one assay; those are over-represented in the sample as a whole.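 A percent growth of 40 corresponds to 60% growth inhibition; 0 means no net growth; -100 means all cells died. Active threshold: below 10.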 Unmarked numbers belong to inactive results. Activity calls are given as the source filed them.

For the compound `C=C(C)[C@@H]1CC[C@]2(C(=O)O)CC[C@]3(C)[C@H](CC[C@@H]4[C@@]5(C)C/C(=C/c6ccco6)C(=O)C(C)(C)[C@@H]5CC[C@]43C)[C@@H]12`, the growth in the experiment with NCI-H23 lung was -58.6% [100 µM] (active); in the experiment with NCI-H226 lung it was -37.5% [100 µM] (active); with NCI-H322M lung it was -87.9% [100 µM] (active); in the experiment with HOP-62 NSCLC it was -85.2% [100 µM] (active); in the experiment on NCI-H460 lung, -55.6% [100 µM] (active); in the experiment on HOP-92 NSCLC, -86.4% [100 µM] (active). Also, the growth in the experiment on NCI-H522 lung is -72.7% [100 µM] (active); in the experiment on A549/ATCC NSCLC it was -73.7% [100 µM] (active); in the experiment with 786-0 renal, -60.4% [100 µM] (active); in the experiment with COLO 205 colon, -73.1% [100 µM] (active).

In the case of `COc1ncc(-c2ccc3nccc(C#CCCCCC(=O)NO)c3c2)cc1NS(=O)(=O)c1ccc(F)cc1F`, the growth with NCI-H23 lung is 29.6%; in the experiment on NCI-H226 lung it was 9.85% (active); with NCI-H322M lung, 7.5% (active); in the experiment on HOP-62 NSCLC, 4.48% (active); with NCI-H460 lung, 6.53% (active); in the experiment with HOP-92 NSCLC it was -27.7% (active). Besides, the growth in the experiment with NCI-H522 lung is -21.7% (active); in the experiment with A549/ATCC NSCLC, -12.7% (active); in the experiment with 786-0 renal it was -14.5% (active); in the experiment with COLO 205 colon, -44.5% (active).

As to `CCN=Cc1c(O)c(O)c(C(C)C)c2cc(C)c(-c3c(C)cc4c(C(C)C)c(O)c(O)c(C=NCC)c4c3O)c(O)c12`, the growth in the experiment on NCI-H23 lung was 24.9%; with NCI-H226 lung it was 80.4%; in the experiment with NCI-H322M lung it was 48.3%; with HOP-62 NSCLC it was 51.3%; in the experiment with NCI-H460 lung it was 26%; in the experiment on HOP-92 NSCLC, 16.3%. The growth in the experiment with NCI-H522 lung was 43.3%; with A549/ATCC NSCLC it was 27.2%; in the experiment with 786-0 renal it was 72.5%; in the experiment on COLO 205 colon, 7.89% (active).

`O=S(=O)(NCCNc1nccc(-c2c(-c3cccc(F)c3)nc3occn23)n1)c1ccc(C(F)(F)F)cc1`: the growth with NCI-H23 lung is 98.5%; in the experiment on NCI-H226 lung, 84.2%; in the experiment on NCI-H322M lung, 89.3%; with HOP-62 NSCLC, 85.1%; in the experiment on NCI-H460 lung, 98.9%; with HOP-92 NSCLC it was 77.5%. Also, the growth was 74.4% with NCI-H522 lung, 70% in the experiment with A549/ATCC NSCLC, 78.7% in the experiment on 786-0 renal and 96% with COLO 205 colon.

As to `O=C1CC(c2ccccc2)Cc2nc3ccc(Cl)cc3cc21` (stereo not given), the growth was 36.4% in the experiment on NCI-H23 lung; 20.8% in the experiment with NCI-H226 lung; 39.8% with NCI-H322M lung; 35.9% in the experiment on HOP-62 NSCLC; 3.33% (active) with NCI-H460 lung; 39.3% in the experiment with HOP-92 NSCLC. The growth in the experiment with NCI-H522 lung is 3.02% (active); in the experiment on A549/ATCC NSCLC it was 23.3%; in the experiment with 786-0 renal, 37.6%; in the experiment on COLO 205 colon, -31.7% (active).

Regarding `O=c1cc(-c2ccccc2)oc2cc(OCc3cn(Cc4ccc(F)cc4)nn3)cc(O)c12`, the growth in the experiment with NCI-H23 lung was 45.8% [100 µM]; in the experiment on NCI-H226 lung, 60.9% [100 µM]; in the experiment with NCI-H322M lung, 86.1% [100 µM]; in the experiment on HOP-62 NSCLC it was -28.5% [100 µM] (active); in the experiment with NCI-H460 lung it was 71.4% [100 µM]; in the experiment with HOP-92 NSCLC, -3.35% [100 µM] (active). The growth with NCI-H522 lung was 15.1% [100 µM]; with A549/ATCC NSCLC it was 81.2% [100 µM]; in the experiment on 786-0 renal, 2.24% [100 µM] (active); with COLO 205 colon, 103% [100 µM].

Consider `Cc1ccc(-c2cc(O)c(-c3ccc(C)cc3C)cc2O)c(C)c1`, for which the growth in the experiment with NCI-H23 lung was 76.7%; in the experiment on NCI-H226 lung, 62.9%; in the experiment with NCI-H322M lung, 106%; in the experiment with HOP-62 NSCLC, 74%; in the experiment on NCI-H460 lung, 23.6%; in the experiment with HOP-92 NSCLC, 67.7%. Besides, the growth in the experiment with NCI-H522 lung is 59.2%; in the experiment with A549/ATCC NSCLC, 51.9%; in the experiment with 786-0 renal, 60%; in the experiment with COLO 205 colon it was 91.1%.

Turning to `Cn1cc(-c2noc(-c3cn(C)c4ncc(F)cc34)n2)c2ccccc21`, the growth with NCI-H23 lung was 75.1%; with NCI-H226 lung, 76.7%; in the experiment with NCI-H322M lung, 41.3%; in the experiment with HOP-62 NSCLC it was 36.3%; in the experiment on NCI-H460 lung it was 22.9%; in the experiment on HOP-92 NSCLC it was 62%. For the same compound, the growth in the experiment with NCI-H522 lung is 66.2%; in the experiment with A549/ATCC NSCLC, 37.9%; in the experiment with 786-0 renal, 33.6%; in the experiment on COLO 205 colon it was 66.7%.

On to `O=C(OCc1ccc2c(Cl)cc(Cl)c(O)c2n1)N1CCN(C(=O)c2cc3cc(F)ccc3[nH]2)CC1`, for which the growth in the experiment on NCI-H23 lung was 26.3%; in the experiment on NCI-H226 lung it was 2.12% (active); in the experiment with NCI-H322M lung it was 33.5%; in the experiment with HOP-62 NSCLC it was 6.32% (active); in the experiment on NCI-H460 lung, 1.07% (active); with HOP-92 NSCLC, 39.2%. For the same compound, the growth was -19.1% (active) in the experiment on NCI-H522 lung, 13.6% in the experiment on A549/ATCC NSCLC, 79.2% with 786-0 renal and 85.7% with COLO 205 colon.

In the case of `CCCn1ccnc1C(O)c1ccc(OCc2ccccc2)c(OC)c1` (stereo not given), the growth is 90.7% in the experiment with NCI-H23 lung; 97.4% in the experiment with NCI-H226 lung; 90.1% in the experiment on NCI-H322M lung; 87.5% with HOP-62 NSCLC; 103% in the experiment with NCI-H460 lung; 68.1% in the experiment on HOP-92 NSCLC. For the same compound, the growth with NCI-H522 lung is 66.1%; with A549/ATCC NSCLC it was 97.7%; in the experiment on 786-0 renal, 96.6%; in the experiment on COLO 205 colon, 93.2%.

Take `O=C1CC(c2ccccc2)Cc2nc3ccc(Br)cc3cc21` (stereo not given): the growth with NCI-H23 lung was 39.6%; in the experiment on NCI-H226 lung it was 24.1%; with NCI-H322M lung it was 35.9%; with HOP-62 NSCLC it was 40.4%; with NCI-H460 lung, 4.63% (active); with HOP-92 NSCLC, 40.1%. In addition, the growth was -3.56% (active) in the experiment on NCI-H522 lung, 23.8% with A549/ATCC NSCLC, 41.2% in the experiment with 786-0 renal and -36.3% (active) in the experiment on COLO 205 colon.

Consider `Cc1cc(C)c(S(=O)(=O)/N=c2/n(-c3ccccc3)nc3n2CCN3C2=NCCN2)c(C)c1`, for which the growth was 86.7% in the experiment on NCI-H23 lung; 89% with NCI-H226 lung; 87.1% in the experiment on NCI-H322M lung; 86.8% in the experiment on HOP-62 NSCLC; 71.8% in the experiment on NCI-H460 lung; 63.9% with HOP-92 NSCLC. For the same compound, the growth is 103% with NCI-H522 lung, 79.9% in the experiment with A549/ATCC NSCLC, 89.1% in the experiment on 786-0 renal and -28.9% (active) in the experiment with COLO 205 colon.

For `COc1ncc(-c2ccc3nccc(C#CCCCCC(=O)O)c3c2)cc1NS(=O)(=O)c1ccc(F)cc1F`, the growth was 44% with NCI-H23 lung; 46.4% with NCI-H226 lung; 18.3% with NCI-H322M lung; 29.9% with HOP-62 NSCLC; 12.3% in the experiment on NCI-H460 lung; -21.7% (active) in the experiment on HOP-92 NSCLC. For the same compound, the growth in the experiment on NCI-H522 lung is 43.4%; in the experiment on A549/ATCC NSCLC, 14.8%; in the experiment on 786-0 renal it was 3.82% (active); in the experiment with COLO 205 colon it was 28.6%.

On to `C=C(C)[C@@H]1CC[C@]2(C(=O)NCCCCCCN(CCCN)CCCN)CC[C@]3(C)[C@H](CC[C@@H]4[C@@]5(C)CC[C@H](OCCCN)C(C)(C)[C@@H]5CC[C@]43C)[C@@H]12`, for which the growth in the experiment on NCI-H23 lung was 77.4% [100 µM]; in the experiment with NCI-H226 lung, 111% [100 µM]; with NCI-H322M lung, 80.7% [100 µM]; with HOP-62 NSCLC, 93.2% [100 µM]; in the experiment on NCI-H460 lung, -16.2% [100 µM] (active); with HOP-92 NSCLC, 76.1% [100 µM]. The growth in the experiment with NCI-H522 lung was 88.8% [100 µM]; in the experiment on A549/ATCC NSCLC, 46.2% [100 µM]; with 786-0 renal it was 61.9% [100 µM]; in the experiment with COLO 205 colon, 18.9% [100 µM].

For the compound `O=C(Nc1cc(F)cc2cccnc12)c1cnc(N2CCNCC2)cn1`, the growth with NCI-H23 lung is 83.4%; in the experiment on NCI-H226 lung, 100%; in the experiment with NCI-H322M lung, 69.3%; in the experiment on HOP-62 NSCLC, 85.2%; with NCI-H460 lung, 80.6%; in the experiment with HOP-92 NSCLC, 49.1%. Moreover, the growth with NCI-H522 lung was 54.5%; with A549/ATCC NSCLC, 88.1%; in the experiment with 786-0 renal, 89.1%; in the experiment on COLO 205 colon it was 13.9%.

For the compound `Oc1cc(Nc2ccnc3cc(Cl)ccc23)c2ncccc2c1`, the growth in the experiment with NCI-H23 lung was 73.8%; in the experiment with NCI-H226 lung it was 91%; in the experiment on NCI-H322M lung it was 99.7%; with HOP-62 NSCLC it was 74.4%; with NCI-H460 lung it was 75.5%; with HOP-92 NSCLC, 39.3%. Also, the growth with NCI-H522 lung is 76.7%; with A549/ATCC NSCLC, 84.2%; in the experiment with 786-0 renal, 106%; in the experiment with COLO 205 colon it was 96.4%.

For the compound `O=C(Nc1cccc(C2=NCCN2)c1)c1cccc(C(=O)Nc2cccc(C3=NCCN3)c2)c1`, the growth with NCI-H23 lung is 95.4%; in the experiment with NCI-H226 lung it was 90.5%; with NCI-H322M lung it was 92.4%; with HOP-62 NSCLC it was 97.1%; in the experiment on NCI-H460 lung, 102%; with HOP-92 NSCLC it was 101%. In addition, the growth is 94.1% in the experiment with NCI-H522 lung, 102% in the experiment on A549/ATCC NSCLC, 103% in the experiment with 786-0 renal and 99.8% in the experiment on COLO 205 colon.

For `CCN1c2ccccc2C(Cl)(c2ccc(N(C)C)cc2)c2ccccc21`, the growth with NCI-H23 lung was 33.8%; with NCI-H226 lung, 88.2%; in the experiment with NCI-H322M lung it was 116%; with HOP-62 NSCLC, 73.6%; with NCI-H460 lung, 66%; with HOP-92 NSCLC it was 59.6%. Also, the growth is 64.2% in the experiment with NCI-H522 lung, 82.9% with A549/ATCC NSCLC, 75.8% with 786-0 renal and 75.5% in the experiment on COLO 205 colon.
